# Source: PubChem BioAssay (National Center for Advancing Translational Sciences (NCATS))
# Rows were chosen to be rich in hits. Some 9.4% of all compounds tested hit in one or more screens of this group.
# Pf growth 48h: P. falciparum growth inhibition at 48 hours (one generation); P. falciparum luciferase growth in erythrocytes, 48 h; Potency, µM (doses to about 28.7 µM), for inactives: top-dose activity change, negative = inhibition, most hits filed as inhibitors; hit rate 5.9% among 310,000; also: % is scaled to controls: 0 for no effect and ±100 for the full control effect
#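 Parasite viability was followed by luminescence of a genomically integrated firefly luciferase. Cultures held 0.1% parasitemia at 2% hematocrit (final), incubated under 5% CO2 at 37 C.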
# Pf growth 96h: P. falciparum growth inhibition at 96 hour, primary screen for plastid delayed-death inhibitors | hit rate 6.9% among 320,000 | P. falciparum luciferase reporter growth, 96 h | Potency, µM (top dose mostly 28.7 µM), inactives show top-dose activity change, negative = inhibition, actives largely listed as inhibitors; also: % is scaled to controls: 0 for no effect and ±100 for the full control effect
#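 Delayed-death screen, second-generation endpoint: infected erythrocytes, 2% hematocrit, 0.05% parasitemia final; 96 hours at 37 C, 5% CO2; luciferase detection reagent; luminescence decrease equals reduced growth.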
# SARS PLpro yeast: SARS-CoV PLP inhibition in yeast; hit rate 0.19% among 330,000; AID 485353; S. cerevisiae expressing SARS-CoV PLpro, growth rescue; Potency, µM (top dose mostly 32.9 µM), inactives show at the top dose activity, positive = growth rescue, actives largely listed as activators; calls by dose curve; also: 0% is about no effect; nearly all actives have a fitted effect of over 55% in size
# AMA1-RON2 inh: disrupts binding of P. falciparum AMA1 to RON2 | AlphaScreen AMA1-biotinylated RON2 peptide binding | Potency, µM (top dose mostly 58.2 µM), for inactives: top-dose activity change, negative = inhibition, most hits filed as inhibitors | hit rate 0.2% among 360,000 | AID 720542;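 also: 0% = vehicle wells and -100% = peptide control; nearly all actives have a fitted effect of over 45% in size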
#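 AMA1 (3D7) with his tag at 25 nM final met compounds first, then biotinylated RON2 peptide at 25 nM; detection used donor plus acceptor beads, 10 µg/mL apiece, read by AlphaScreen after 30 min at room temperature.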
# The depositor's hits bear a star; u = inconclusive; x = not tested or not shown; [ ] = another dose, or the depositor's remark. Unless noted, calls follow the shape of the dose curve; as a rule, active = well fitted curve in the direction sought with a large enough effect; inconclusive = small, poorly fitted or top-dose-only effect, or another doubt; inactive = no such curve, though single readings can be large; an effect the other way counts as inactive or inconclusive. Potency is read from the fitted curve at half-maximal effect.
SMILES,Pf growth 48h,Pf growth 96h,SARS PLpro yeast,AMA1-RON2 inh
Cc1cccc(NC(=O)CSc2nnc(CNC(=O)c3ccco3)o2)c1,21%,10µM*,-5%,-4%
CCCCOc1ccc(/C(O)=C(\C#N)c2nc3ccccc3[nH]2)cc1,x,u,2%,60%
Cc1onc(-c2ccccc2Cl)c1C(=O)NCCn1c(C)cc2ccccc21,13µM*,10µM*,-8%,-21%
COC(=O)c1cc(C(=O)NCCCN2CCOCC2)cc([N+](=O)[O-])c1,19%,5%,1%,-2%
Nc1ccc(Oc2ccc(N)c([N+](=O)[O-])c2)cc1[N+](=O)[O-],x,x,x,-18%
CCC(C)n1c(SCC(=O)Nc2ccccc2C(F)(F)F)nc2ccsc2c1=O (stereo not given),-20%,u,-16%,-5%
CC1Oc2ccccc2N(CC(=O)Nc2ccc3c(c2)OCCO3)C1=O (stereo not given),46%,12µM*,1%,0%
C[C@@H]1O[C@@H](Oc2c(-c3cc(O)c(O)c(O)c3)oc3cc(O)cc(O)c3c2=O)[C@H](O)[C@H](O)[C@H]1O,13µM*,u,0%,-20%
COc1cc(CO)cc(Br)c1OCC(=O)O,x,36%,3%,5%
CCOc1cc(/C=N/OC(C)=O)ccc1OCc1ccccc1,27%,10µM*,1%,-3%
CC(C(=O)N1CCN(Cc2ccccc2)CC1)c1ccc([N+](=O)[O-])cc1 (stereo not given),51%,-10%,0%,9%
COc1ccc(CN2C(=O)C(C)Oc3ccccc32)cc1 (stereo not given),-7%,u,0%,17%
CCC(=O)N1CCc2cc(Br)cc(S(=O)(=O)C3(C(=O)OC)CC3)c21,4.1µM*,u,u,10%
CCOC(=O)c1c(C)[nH]c(C(=O)OCC(=O)Nc2cc(C)ccc2OC)c1C,-2%,5.9µM*,-7%,-9%
CCC1Oc2ccc(C)cc2N(CC(=O)N(Cc2cccnc2)Cc2ccc(C)o2)C1=O (stereo not given),12µM*,251%,-6%,-2%
C=CCOC(=O)C1=C[C@@H](c2ccc(Br)cc2)[C@H](CCCO)[C@@H](OCC)O1,u,9.3µM*,0%,7%
C=CCOc1ccc(CNc2ccc3[nH]c(=O)[nH]c3c2)cc1OC,-3%,-109%,0%,-21%
CCOC(=O)c1c(NC(=O)CCN2CCOCC2)sc2c1CC(C)(C)OC2,u,0%,3%,0%
COc1ccc(-n2cccc2C=O)cc1,18%,-14%,-23%,-17%
Cc1nn(-c2ccccc2)c(N2CCCC2)c1C=O,-20%,u,1%,-3%
COc1ccc(NC(=O)CN2CCN(c3ccc(Cl)cc3)CC2)c(OC)c1,0%,6%,4%,-11%
O=S(=O)(O)c1cc(O)ccc1O,26%,43%,-5%,-10%
CCN1C(=O)/C(=C/N2CC(C)CC(C)C2)SC1=S (stereo not given),58%,-5%,7%,0%
COc1ccc(CCNC(=O)COC(=O)C2CC2C)cc1OC (stereo not given),4%,17%,-4%,-1%
COc1ccccc1OCCNC(=O)CCS(=O)(=O)c1ccccc1,x,x,2%,19%[11.6 µM]
SMILES,Pf growth 48h,Pf growth 96h,SARS PLpro yeast,AMA1-RON2 inh
COc1ccc(-c2noc(CC(=O)O)c2-c2ccc(OC)cc2)cc1,u,-101%,x,x
COc1cccc(Nc2nnc(SCC(=O)N(CC(C)C)CC(C)C)s2)c1,u,1.3µM*,-5%,1%
CN1CCN(c2nc(-c3cccs3)cs2)CC1,41%,47%,2%,-12%
C[C@]12CCC(=O)C[C@@H]1CC[C@@H]1[C@@H]2CC[C@@]2(C)[C@H]1CC[C@]2(C)O,x,x,2%,x
COc1ccccc1N(O)C1CC(=O)N(c2ccc(Br)cc2)C1=O (stereo not given),4%,16%,-21%,4%
Cc1ccc(Nc2cc(C)nn2-c2nc(C)cc(C)n2)cc1,3.7µM*,x,-23%,-11%
O=C(CCNS(=O)(=O)c1ccccc1)OCc1nnc(-c2ccccc2)o1,69%,97%,0%,-17%
Cc1ccccc1-n1c(SCC(=O)c2c(N)n(C)c(=O)n(C)c2=O)nnc1-c1cccnc1,-9%,-15%,16%,-14%
COc1ccccc1N1CCN(C(=O)c2cc3c(=O)n(C)c4ccccc4c3n2C)CC1,x,7.4µM*,-5%,-2%
Cc1noc(C)c1C(=O)N1CCCC(N2CCN(c3cccc(C(F)(F)F)c3)CC2)C1 (stereo not given),u,-31%,-1%,6%
C=CCN1C(=O)C(Cc2ccc(Br)cc2)S/C1=N\N=C\c1ccco1 (stereo not given),5%,12µM*,-5%,2%
CN1C[C@@H](NS(=O)(=O)N(C)C)C[C@@H]2c3cccc4c3c(cn4C)C[C@H]21,-46%,13µM*,x,x
CC(C(=O)OCC(=O)c1ccc(F)cc1)N1C(=O)C2C3C=CC(C3)C2C1=O (stereo not given),10%,11%,-4%,-1%
CC(C)Sc1nc(N2CCOCC2)c2c(c1C#N)CC(C)(C)SC2,u,u,5%,-12%
Cc1cc(C)nc(N2CCCC(C(=O)Nc3nnc(C)s3)C2)n1 (stereo not given),26%,x,1%,-4%
Clc1ccc(-c2c[n+](Cc3cccc(Cl)c3)c3n2CCC3)cc1,1.9µM*,0.26µM*,0%,16%[2.32 µM]
Cc1cccc(Oc2nc(CN3CCOCC3)nc3sc4c(c23)CCCC4)c1,10µM*,u,-27%,u
CCn1cc(C(=O)NCC(C)C)c(=O)c2cc(F)c(N3CCN(C(=O)c4ccco4)CC3)cc21,4.1µM*,22%,1%,0%
O=C(c1[nH]ncc1-c1ccccc1)C1CO1 (stereo not given),u,u,0%,0%
CCOc1ccc2[nH]c3c(NCCO)ncnc3c2c1,11%,12%,-1%,-8%
O=C(Nc1cccc2ccccc12)N1CCN(c2ccc(F)cc2)CC1,13%,1.5µM*,-3%,5%
CCc1nc(SCc2ccccc2)n[nH]1,42%,12%,-1%,9%
COc1ccc(-n2c(SCC(=O)O)nc3sc4c(c3c2=O)CCCC4)cc1,-4%,-4%,0%,6%
CCOc1ccc(OCC)c(NC(=O)CN2CCN(c3cc(C)ccc3C)CC2)c1,u,u,-2%,u
COC(=O)c1c(C)n(-c2ccc(OC)cc2)c2ccc(O)cc12,12µM*,20%,4%,-3%
SMILES,Pf growth 48h,Pf growth 96h,SARS PLpro yeast,AMA1-RON2 inh
CCCCc1ccc(NC(=O)CSC2=C(C#N)C(c3ccco3)C3=C(CCCC3=O)N2)cc1 (stereo not given),1.9µM*,u,1%,3%
COc1cc(OC)c2ccc(=O)oc2c1C(CCN1CCCCC1)c1ccc(N(C)C)cc1 (stereo not given),u,u,0%,-26%
COc1cccc(N(C(=O)c2ccco2)C(C(=O)NC2CCCC2)c2ccc(N3CCOCC3)cc2)c1 (stereo not given),u,18%,2%,-4%
COc1ccc(OC)c(NC(=O)CN2C(=O)COc3ccc(S(=O)(=O)N4CCCC4)cc32)c1,u,-22%,0%,-13%
CCOc1ccc2ncc(S(=O)(=O)c3ccccc3)c(N3CCC4(CC3)OCCO4)c2c1,13µM*,10µM*,-6%,x
O=C(Nc1ccc2c(c1)OCO2)C1CCN(c2ccc(S(=O)(=O)N3CCOCC3)cc2)CC1,u,u,8%,8%
